Data reported in PubChem BioAssay AID1479144 (National Center for Advancing Translational Sciences (NCATS), 2020).
Results filed as inconclusive are left out. A number with no mark means an inactive call. The source made the active and inactive calls. Calls follow the shape of the full dose curve.

Assay: Confirmatory qHTS for Vero E6 cytotoxicity: counterscreen for inhibitors of SARS-S pseudo-typed particle cell entry
Settings: cell viability; series mostly up to 57.1 µM; activity change, negative = cytotoxicity: at the top concentration

Compound	Potency	activity change, negative = cytotoxicity
CCCCCCCCCCCCCC[n+]1ccc(C)cc1	4.29 µM (active)	
C=CC1(C)CC(=O)C2(O)C(C)(O1)C(OC(C)=O)C(OC(=O)CCN(C)C)C1C(C)(C)CCC(O)C12C (stereo not drawn)		-12.4%
CCCCCCCCCCCCOCCOCCOCCOCCOCCOCCOCCOCCOCCO		-16.9%
Nc1ccn([C@@H]2O[C@H](CO)[C@@H](O)C2(F)F)c(=O)n1		0%
CC(C)(C)NC(=O)[C@H]1CC[C@H]2[C@@H]3CC[C@H]4NC(=O)C=C[C@]4(C)[C@H]3CC[C@]12C		0.628%
CCCCCCNC(=O)n1cc(F)c(=O)[nH]c1=O		0%
O=C(Nc1ccc([N+](=O)[O-])cc1Cl)c1cc(Cl)ccc1O	0.857 µM (active)	
CCOc1ccc(Cc2nccc3cc(OCC)c(OCC)cc23)cc1OCC	27.1 µM (active)	
CCCCc1oc2ccccc2c1C(=O)c1cc(I)c(OCCN(CC)CC)c(I)c1		0%
CN1CCC(=C2c3ccccc3CCc3sccc32)CC1		1.55%
CN(C)CCC=C1c2ccccc2C(C)(C)c2ccccc21		0%
O=c1ccc2ccccc2o1		0%
CN1CCC(=C2c3ccccc3C=Cc3ccccc32)CC1		0%
CCN(CC)Cc1cc(Nc2ccnc3cc(Cl)ccc23)ccc1O		-2.14%
COc1c(OCCCN2CCOCC2)ccc2c3n(c(=NC(=O)c4cnc(N)nc4)nc12)CCN3		-8.49% [at 11.2 µM]
CC(=O)OCC1=C(C(=O)O)N2C(=O)[C@@H](NC(=O)Cc3cccs3)[C@H]2SC1		4.91%
CC(C)OC(=O)[C@H](C)N[P@](=O)(CO[C@H](C)Cn1cnc2c(N)ncnc21)Oc1ccccc1		0%

Compound	Potency	activity change, negative = cytotoxicity
O=C(O)c1cc(O)c2c(c1)[C@H]([C@H]1c3cc(C(=O)O)cc(O)c3C(=O)c3c(O[C@@H]4O[C@H](CO)[C@@H](O)[C@H](O)[C@H]4O)cccc31)c1cccc(O[C@@H]3O[C@H](CO)[C@@H](O)[C@H](O)[C@H]3O)c1C2=O		3.1% [at 33 µM]
Cc1nn(C)c2c1C(c1ccccc1F)=NCC(=O)N2C		0%
CC(C)(C)C(=O)OCOP(=O)(COCCn1cnc2c(N)ncnc21)OCOC(=O)C(C)(C)C		-6.28%
Cc1cc(-n2c(=O)[nH]c(=O)n(C)c2=O)ccc1Oc1ccc(S(=O)(=O)C(F)(F)F)cc1		-23.2%
CC(=O)Oc1ccccc1C(=O)Nc1ncc([N+](=O)[O-])s1	9.61 µM (active)	
CCn1cc(C(=O)O)c(=O)c2cc(F)c(N3CCNC(C)C3)c(F)c21 (stereo not drawn)		-17.7%
COc1cccc2c1C(=O)c1c(O)c3c(c(O)c1C2=O)C[C@@](O)(C(C)=O)C[C@@H]3O[C@H]1C[C@H](N)[C@H](O)[C@H](C)O1	13.6 µM (active)	
CC(CN(C)C)CN1c2ccccc2CCc2ccccc21 (stereo not drawn)		-18.4%
Cc1nnc(C(=O)NC(C)(C)c2nc(C(=O)NCc3ccc(F)cc3)c(O)c(=O)n2C)o1		3.68%
COc1cc([C@@H]2c3cc4c(cc3C(O[C@@H]3O[C@@H]5CO[C@@H](c6cccs6)OC5[C@H](O)[C@H]3O)C3COC(=O)[C@@H]32)OCO4)cc(OC)c1O (stereo partly drawn)	24.1 µM (active)	
C[C@H]1[C@H](OC(=O)CCC(=O)O)O[C@@H]2O[C@@]3(C)CC[C@H]4[C@H](C)CC[C@@H]1[C@@]24OO3		-12.5%
Cc1c(N)nc(C(CC(N)=O)NCC(N)C(N)=O)nc1C(=O)NC(C(=O)NC(C)C(O)C(C)C(=O)NC(C(=O)NCCc1nc(-c2nc(C(=O)NCCCN[C@@H](C)c3ccccc3)cs2)cs1)C(C)O)C(O[C@@H]1O[C@@H](CO)[C@@H](O)[C@H](O)[C@@H]1O[C@H]1O[C@H](CO)[C@@H](O)[C@H](OC(N)=O)[C@@H]1O)c1cnc[nH]1 (stereo partly drawn)		0%
COc1cc(NS(C)(=O)=O)ccc1Nc1c2ccccc2nc2ccccc12	12.1 µM (active)	
COc1cc2c(cc1Cc1cccc(Cl)c1F)c(=O)c(C(=O)O)cn2[C@H](CO)C(C)C		0%
CN(C/C=C/c1ccccc1)Cc1cccc2ccccc12		-9.07%
CCCN1C[C@H](C)[C@@H](O)[C@](C)(O)[C@@H](CC)OC(=O)[C@H](C)[C@@H](O[C@H]2C[C@@](C)(OC)[C@@H](O)[C@H](C)O2)C(C)[C@@H](O[C@@H]2O[C@H](C)C[C@H](N(C)C)[C@H]2O)[C@](C)(O)C[C@H]1C (stereo partly drawn)		-15.3%
